Experimental data published in paper PMC4336329 (PLoS ONE, 2015).
About 14,000 (4.5%) of roughly 310,000 compounds showed an effect of 50% or more. The effect is printed as a negative number. Many of the other results were omitted from the sample, so strong results are more common in it than they were. Where a SMILES comes first, the peptide text is derived from it. The star is where a group is joined. PhAc = O=C(Cc1ccccc1)*; OBn = c1ccc(CO*)cc1

target: human ether-à-go-go-related gene (hERG) potassium channel (human, UniProt Q12809); test: primary screen, population patch clamp on CHO cells stably expressing hERG; higher = less effect of the substance
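Note: peak tail current of the secondary pulse compared with the same well before compound.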

human ether-à-go-go-related gene (hERG) potassium channel, sequence (Q12809 whole entry, looked up): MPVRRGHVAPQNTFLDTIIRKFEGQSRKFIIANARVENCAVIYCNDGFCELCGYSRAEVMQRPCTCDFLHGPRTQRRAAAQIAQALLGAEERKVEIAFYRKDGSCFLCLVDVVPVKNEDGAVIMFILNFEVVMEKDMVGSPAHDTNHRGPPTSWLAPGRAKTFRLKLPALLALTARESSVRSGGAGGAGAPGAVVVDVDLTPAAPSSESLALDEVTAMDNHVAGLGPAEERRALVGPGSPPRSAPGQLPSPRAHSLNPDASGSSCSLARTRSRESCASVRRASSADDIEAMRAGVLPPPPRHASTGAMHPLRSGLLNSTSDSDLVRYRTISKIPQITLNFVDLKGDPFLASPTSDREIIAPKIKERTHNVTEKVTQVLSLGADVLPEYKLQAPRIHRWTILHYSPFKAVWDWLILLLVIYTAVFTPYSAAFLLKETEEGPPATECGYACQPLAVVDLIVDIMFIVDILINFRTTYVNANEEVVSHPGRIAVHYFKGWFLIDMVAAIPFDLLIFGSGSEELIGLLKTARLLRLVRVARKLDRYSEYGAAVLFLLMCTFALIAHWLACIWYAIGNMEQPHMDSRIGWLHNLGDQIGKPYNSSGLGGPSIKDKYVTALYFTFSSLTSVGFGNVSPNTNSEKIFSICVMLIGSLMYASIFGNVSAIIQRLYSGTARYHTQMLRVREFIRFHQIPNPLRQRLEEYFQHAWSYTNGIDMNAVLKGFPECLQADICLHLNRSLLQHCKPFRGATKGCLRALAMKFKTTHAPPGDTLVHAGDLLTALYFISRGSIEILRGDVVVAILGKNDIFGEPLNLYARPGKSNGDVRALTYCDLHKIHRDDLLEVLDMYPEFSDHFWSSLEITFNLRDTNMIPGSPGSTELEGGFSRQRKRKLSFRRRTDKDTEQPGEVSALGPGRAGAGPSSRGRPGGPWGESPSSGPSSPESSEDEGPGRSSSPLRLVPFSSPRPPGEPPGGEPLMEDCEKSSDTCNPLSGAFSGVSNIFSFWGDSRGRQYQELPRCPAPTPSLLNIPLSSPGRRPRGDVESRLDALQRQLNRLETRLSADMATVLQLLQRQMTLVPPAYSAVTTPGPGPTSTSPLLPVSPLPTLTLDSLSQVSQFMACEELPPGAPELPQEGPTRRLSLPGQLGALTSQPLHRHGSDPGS

SMILES | hERG current change (%, negative = inhibition) at 10uM [%]
Cc1cc(C)c2nc(C(F)(F)F)c(C#N)c(N)c2c1 | 17.4
COCCNC(=O)/C(=C/c1ccccc1Cl)c1ccccc1 | -0.406
CN(CC(=O)Nc1ccc(F)c(F)c1F)C(=O)c1ccc(-n2cncn2)cc1 | -63.8
COc1ccc(C(=O)N/N=C\C(C)=C\c2ccccc2)cc1OC | -61.4
COc1cc(C(=O)OCC(=O)Nc2cccc(S(=O)(=O)N3CCOCC3)c2)ccc1OCC(C)C | 18.3
CCOc1cccc(-c2nn3c(-c4cc(C)[nH]n4)nnc3s2)c1 | -58.2
COc1ccc(C(=O)N2CCC(O)(c3ccc(F)cc3)CC2)cc1OC | -38.6
CC(C)(C)NC(=O)COC(=O)c1ccccc1NC(=O)c1ccco1 | -7.06
CCCn1c(NCc2ccccc2NS(=O)(=O)c2ccc(C)cc2)nc2ccccc21 | 6.84
Cl.O=C(CCN1CCC(c2ccccc2)C1)c1ccccc1 (stereo not drawn) | -35.8
COc1ccc([C@H]2CC(=O)C=C(c3cccc(CO)c3)C2)cc1OC | -63.6
O=C(CCN1C(=O)/C(=C/c2ccccc2F)SC1=S)NCCCn1ccnc1 | -38.1
COc1cc2ccccc2cc1C(=O)N(CCN(C)C)c1nc2ccc(C)cc2s1.Cl | -11.2
O=C(O)C(=O)O.c1ccc(-c2ccccc2OCCCN2CCCCC2)cc1 | -74.6
COCCCNC(=O)c1ccc2c(c1)nc(C)n2-c1cccc(C)c1 | 6.05
Cc1ccc2c(c1)nnn2C1CCN(S(=O)(=O)c2cccc(S(=O)(=O)N(C)C)c2)CC1 | -16.7
COc1cccc(CC2(CO)CCCN(Cc3cn(C)c4ccccc34)C2)c1 (stereo not drawn) | -77.9
CCOc1ccc(OCC(O)CNC2CCN(Cc3ccccc3)CC2)cc1.O=C(O)C(=O)O (stereo not drawn) | -62.8
O=C(CNC(=O)Cc1ccccc1)NCC(=O)OCc1ccccc1 (PhAc-Gly-Gly-OBn) | 12.4

SMILES | hERG current change (%, negative = inhibition) at 10uM [%]
COc1ccc(OCCNC(=S)Nc2cccc3ccccc23)cc1 | 3.79
O=C(COc1ccc(S(=O)(=O)NC2CCCCC2)cc1)NCc1cccnc1 | 2.91
COC(C[C@H]1O[C@H]1C(=O)[C@H](C)OCc1ccccc1)OC | 14.5
Cc1ccccc1NC(=O)C1=CC=CN2CCS(=O)(=O)N=C12 | -11.7
CCn1c2ccccc2c2nnc(SCCN3CCOCC3)nc21 | 3.2
O=C(Cc1ccc(F)cc1)N1CCN(c2ccc([N+](=O)[O-])cc2)CC1 | -69.5
COc1ccc(NC(=O)c2ccc(COc3ccccc3Br)o2)c(OC)c1 | 10.5
CCn1nnc(NC(=O)Cc2ccc(Cl)cc2)n1 | 3.52
Cc1oc(-c2ccc(Cl)cc2)nc1CS(=O)CC(=O)NCCCN1CCCC(C)C1 (stereo not drawn) | -36.8
O=C1C2C3C=CC(C4CC34)C2C(=O)N1/N=C/c1ccc(-c2ccc(Cl)cc2[N+](=O)[O-])o1 (stereo not drawn) | -13.5
COc1ccccc1N(CC(=O)NCCSCc1ccccc1)S(C)(=O)=O | 4.03
Cc1noc(C)c1C(=O)Nc1nc2ccc(S(C)(=O)=O)cc2s1 | 2.86
COc1ccc(NC(=O)c2c3c(nc4ccccc24)CCC3)cc1 | 10.1
Cc1ccccc1NS(=O)(=O)c1ccc(C(=O)NCC(c2ccco2)N2CCCCC2)cc1 (stereo not drawn) | 5.89
CCCCc1nnc(NC(=O)C23CC4CC(CC(NC(C)=O)(C4)C2)C3)s1 | -1.81
CC1CCCCN1S(=O)(=O)c1ccc(S(=O)(=O)N2CCCC2)cc1 (stereo not drawn) | 5.9
O=C(NCCC1CCCCN1S(=O)(=O)c1ccccc1)C(=O)Nc1ccccc1 (stereo not drawn) | -12.3
Cc1ccc(O)c(NC(=O)c2ccc3c(c2)C(=O)N(Cc2ccco2)C3=O)c1 | 3.81
O=S(=O)(c1ccccc1)N1CCN(c2ccnc3cc(Cl)ccc23)CC1 | -84

SMILES | hERG current change (%, negative = inhibition) at 10uM [%]
Cc1ccc(NC2=NCC(=O)N2Cc2ccc3c(c2)OCO3)cc1 | -5.93
CCN(CC(=O)Nc1c(F)cccc1F)C(=O)CSCC(=O)Nc1ccc(OC)cc1 | -3.35
Cc1ccccc1NC(=O)C1CCN(c2cc(-c3ccccc3)nc3ncnn23)CC1 | -8.86
O=C(Cn1cnc2c(NC(=O)OCc3ccccc3)ncnc21)NCCN1CCOCC1 | 1.26
CCOC(=O)C1(Cc2ccccc2)CCN(Cc2ccc3c(c2)OCCO3)CC1 | -33.1
CCc1cccc(NC(=O)COc2ccccc2)c1 | -8.01
CSc1ccc(/C=C2\C(=N)N3N=C(CC(=O)N4CCOCC4)SC3=NC2=O)cc1 | 14.2
CCN1CCN(C(=O)C2CCN(c3nnc(C)c4c(C)n(-c5ccc(C)cc5)nc34)CC2)CC1 | 3.86
COc1ccc(CN2C[C@H](C)[C@@H](CC(=O)NCc3ccccc3)C2=O)cc1 | -10.7
CC1CCC(C(C)C)C(OC(=O)COC(=O)c2cc(O)ccc2N)C1 (stereo not drawn) | 12.9
COc1cccc(CN2CCN(Cc3cc(OC)c(OC)cc3[N+](=O)[O-])CC2)c1.O=C(O)C(=O)O | -46.3
CCOc1ccccc1-c1nc(CN2CCC(C(=O)N3CCOCC3)CC2)c(C)o1 | -5.13
C[N+]1=C(/C=C/Nc2ccccc2)C(C)(C)c2ccccc21.[O-][Cl+3]([O-])([O-])[O-] | -81.8
COc1ccc(S(=O)(=O)N2CCCN(CC(=O)Nc3ccccc3F)CC2)cc1 | -55.7
COc1ccc(CCNC(=O)C2CCN(S(=O)(=O)N3CCC4(CC3)OCCO4)CC2)cc1OC | 1.93
CCn1c(=O)c(C(=O)CN2CCCc3ccccc32)c(N)n(Cc2ccccc2)c1=O | -6.1
CCCN1CCN(CCCNC(=O)Cn2nc(-c3ccc(C)cc3)ccc2=O)CC1 | -24.6
Cc1cccc(Nc2nn3c(=O)c4ccccc4nc3s2)c1 | 23.6
CCOc1ccc(-c2nnc(SCC(=O)N(CC)CC)n2N)cc1 | 5.1
